SARS 3CLpro inh: SARS-CoV 3CLpro protease inhibitors, primary screen, biochemical, quenched FRET; Replicase polyprotein 1ab (Severe acute respiratory syndrome coronavirus), P0C6X7; recombinant SARS-CoV 3CLpro, quenched FRET peptide cleavage; inhibition, % at 6 µM; actives 0.14% (n = 290,000); AID 1706, 2009; in the data active = inhibition above about 12%
FadD28 FP inh: inhibitors of FadD28 bisubstrate probe binding, primary screen, biochemical, fluorescence polarization, single point. actives 0.22% (n = 360,000). Mycobacterium tuberculosis FadD28 fatty-acid-AMP ligase. inhibition, % at 12.5 µM; in the data active = inhibition above about 8.5%, passing the limit was not always enough
Mtb BioA inh: M. tuberculosis BioA enzyme inhibitors, primary screen, biochemical, plate reader, single point, HTS; 7,8-diaminopelargonic acid synthase BioA (Mycobacterium tuberculosis); purified M. tuberculosis BioA enzyme; inhibition, % at 9.99 µM; actives 0.096% (n = 360,000); AID 602481, 2012; in the data active = inhibition above about 40%
Mtb FBA inh: Mtb FBA enzyme inhibitors, primary screen, biochemical, fluorescence, strain H37Rv; Fructose-bisphosphate aldolase (Mycobacterium tuberculosis (strain ATCC 25618 / H37Rv)), …; purified M. tuberculosis FBA, fluorescence read-out; inhibition, % at 1 µM; actives 2.3% (n = 360,000); in the data active = inhibition above about 27%;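 note: 0% = vehicle and 100% = reference inhibitor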
Target sequence (P9WQA3 whole entry, looked up): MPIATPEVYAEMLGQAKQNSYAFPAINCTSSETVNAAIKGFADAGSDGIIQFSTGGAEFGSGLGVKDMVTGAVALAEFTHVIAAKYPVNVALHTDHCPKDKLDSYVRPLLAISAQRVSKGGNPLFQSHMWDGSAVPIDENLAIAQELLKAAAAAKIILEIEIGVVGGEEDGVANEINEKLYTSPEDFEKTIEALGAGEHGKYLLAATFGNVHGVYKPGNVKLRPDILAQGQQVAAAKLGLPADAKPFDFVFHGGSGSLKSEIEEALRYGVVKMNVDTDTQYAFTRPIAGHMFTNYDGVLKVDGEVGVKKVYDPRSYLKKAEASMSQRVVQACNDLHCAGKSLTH
GDH-TPI counter: GDH-TPI coupling enzyme inhibitors, primary screen, artefact control for M. tuberculosis FBA inhibitor project, biochemical, absorbance, full deck; GDH-TPI coupled enzyme counterscreen, NADH absorbance; inhibition, % at 4.8 µM; actives 1.2% (n = 360,000); in the data active = inhibition above about 30%;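 note: 0% = DMSO wells and 100% = wells lacking the enzyme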
* hit, by the source's call; x = no result shown; + = active, no number. A selection: hits, their analogues and other compounds. The true share with any hit is near 3.1%.

SMILES	SARS 3CLpro inh	FadD28 FP inh	Mtb BioA inh	Mtb FBA inh	GDH-TPI counter
C=CCn1c(O)c(N=NC(=O)CNC(=O)/C=C/c2ccco2)c2ccccc21	2.1	-4.4	1.2	-5.9	35.2*
COc1cc(OC)c(OC)cc1/C=N/NC(=O)c1cnccn1	-1.9	-3.5	x	-2.9	5.1
Cc1nc(N2CCN(C)CC2)c2sc(=S)n(-c3ccccc3)c2n1	-1.9	-3.2	0.1	2.0	37.6*
CC(=O)Nc1ccc2c(c1)CCc1ccccc1-2	2.6	-1.4	-2.3	3.2	4.8
O=S(=O)(Nc1nc2ccccc2nc1N1CCc2ccccc2C1)c1ccc(Br)cc1	-2.4	1.1	x	126.1*	17.7
CSC[C@H](NC(=O)COc1cc2c(c3oc(=O)cc(C)c13)CCC(C)(C)O2)C(=O)O	1.4	-5.3	0.2	+	6.6
Cc1cc(C)n2nc(SCC(=O)N3CCC4(CC3)OCCO4)nc2n1	1.8	-5.8	5.4	4.4	-8.7
NC(=O)N=Nc1c(O)[nH]c2ccc([N+](=O)[O-])cc12	2.2	0.5	-0.7	-3.1	31.1*
C[C@H]1CN([C@@H](C)CO)C(=O)c2cccc(NC(=O)Nc3ccc4c(c3)OCO4)c2O[C@@H]1CN(C)C(=O)NC1CCCCC1	x	x	-0.6	x	x
COc1cccc(S(=O)(=O)N2CCCCN3[C@H](CO)[C@H](c4ccc(C5=CCCCC5)cc4)[C@H]3C2)c1	x	x	-1.9	x	x
COCCCNC(=S)N/N=C/c1ccc(OC)cc1	-5.2	-2.8	-1.1	-0.4	10.2
Cc1cc2nc(-c3ccc[nH]c3=O)n(Cc3ccccc3F)c2cc1C	-1.8	x	0.5	14.4	-3.2
CCOc1ccc2oc(-c3ccccc3)c(C(=O)O)c2c1	5.4	-2.0	-0.4	+	6.0
O=C(N/N=C/c1cccs1)c1c[nH]c2ccccc12	0.3	-3.2	x	1.1	38.2*
CN(C)/C=C/C(=O)c1ccccc1	1.2	-1.2	-2.9	-7.2	49.4*
CO[C@H]1CN(C)C(=O)c2cc(NC(=O)C3CC3)ccc2OC[C@H](C)N(C(=O)CN(C)C)C[C@@H]1C	x	x	-1.1	x	x
CCOc1ccc(NC(=O)c2ccc3[nH]c(=O)c(=O)[nH]c3c2)cc1	-1.8	-0.6	-4.0	2.6	31.6*
CCCN(CC(=O)Nc1ccccc1C)C(=O)/C=C/c1ccc(OCC)c(OC)c1	x	-2.1	0.2	12.8	34.0*
Nc1nnc(CC(=O)N/N=C/c2ccc(-c3ccc(Cl)cc3Cl)o2)s1	-0.8	-1.6	x	-0.1	38.0*
CC[C@H](C)/C=C(C)/C=C/C1=CC2=C(Cl)C(=O)[C@](C)(OC(C)=O)C(=O)C2=CO1	x	17.2*	6.8	5.1	22.9
C/C(=N\NC(=O)c1c[nH]c2ccccc12)c1ccc(C)o1	5.4	-0.9	-0.4	-1.8	32.7*
O=C(O)c1cc(N/N=C/c2c(O)ccc3ccccc23)ccc1Cl	10.7	20.3*	1.6	1.7	6.9
COc1ccc(-c2nnc3ccc(SCC(=O)NCC4CCCO4)nn23)cc1 (stereo not given)	-2.0	0.5	-0.2	2.2	0.6
Cc1cc(=O)oc2c3c(cc(OCC(=O)Nc4ccc(CCO)cc4)c12)OC(C)(C)CC3	1.9	-8.5	0.0	156.5*	21.6
O=C1CC(N2CCN(c3ccc(O)cc3)CC2)C(=O)N1Cc1cccs1 (stereo not given)	-2.0	-0.7	-1.2	-1.0	5.1
O=C(O)c1cc(N/N=C/C=C/c2ccccc2)ccc1Cl	1.7	4.1	x	12.2	19.6
C[C@@H]1CN([C@@H](C)CO)C(=O)c2cc(NC(=O)C3CC3)ccc2O[C@@H]1CN(C)C(=O)Nc1ccc(C(F)(F)F)cc1	x	x	-0.6	x	x
Cc1ccnc(N2C(=O)c3cccc4c([N+](=O)[O-])ccc(c34)C2=O)c1	0.7	-3.9	-1.5	4.6	33.3*
O=C(CC12CC3CC(CC(C3)C1)C2)NCC(=O)OCc1cc(=O)oc2ccc3ccccc3c12	1.6	-3.9	-0.8	36.0*	8.8

Bioassay records (PubChem BioAssay)
